HT1080 IDH1KD tx: qHTS for induction of synthetic lethality in tumor cells producing 2HG: qHTS for the HT-1080-IDH1KD cell line | HT-1080 IDH1 knockdown viability, ATP luminescence, 48 h | Potency, µM (doses to about 46.1 µM), inactives show at the top dose activity, negative = toxicity, most hits filed as cytotoxic | 2% of 360,000 active;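 also: potency is read from the fitted curve at half-maximal effect; 0% = DMSO wells and -100% = cell-free medium wells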
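% activity derives from luminescence (CellTiter-Glo), normalised to DMSO and no-cell wells. HT-1080-IDH1KD cells, 750/well, had 48 h compound exposure at 37 °C.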
IL-1B inflam inh: qHTS for Inhibitors of Inflammasome Signaling: IL-1-beta AlphaLISA Primary Screen; 4.7% of 360,000 active; THP-1 LPS/ATP IL-1B secretion, AlphaLISA, 16 h; hits give low values; activity change, % at 57.5 µM; in the data active = activity change below about -50%; inconclusive = mostly about -30% to -49%
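Secreted IL-1B measured by AlphaLISA bead assay after 16 h compound exposure of THP-1 cells; compounds (final up to 57.5 uM) added 1 h before LPS (250 ng/mL) and ATP (1.25 mM) stimulation; lower signal means less secretion.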
HT1080-NT tox: qHTS for induction of synthetic lethality in tumor cells producing 2HG: qHTS for the HT-1080-NT fibrosarcoma cell line. HT-1080-NT fibrosarcoma viability, CellTiter-Glo ATP luminescence, 48 h. AID 686970, 2013. Potency, µM (top dose mostly 46.1 µM), inactives show at the top dose activity, negative = less viability, actives largely listed as cytotoxic. 1.6% of 360,000 active;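 also: NT is the 2HG producing partner of a matched IDH1 knockdown line; potency is read from the fitted curve at half-maximal effect; 0% = DMSO-treated cells and -100% = media-only wells without cells; nearly all actives have a fitted effect of over 55% in size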
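A 48-hour cytotoxicity screen used HT-1080-NT cells plated 2 hours before compound delivery. ATP-based CellTiter-Glo luminescence measured viability, normalized to DMSO and no-cell controls.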
DT40 TDP1 CPT: qHTS for Inhibitors of human tyrosyl-DNA phosphodiesterase 1 (TDP1): qHTS in cells in presence of CPT; chicken DT40 Tdp1-/-;hTDP1 cells + 20 nM CPT, ATP luminescence, 48 h; AID 686979, 2013; Potency, µM (highest dose often 46.2 µM), without a hit: top-dose activity change, negative = growth inhibition, most hits filed as inhibitors; 12% of 420,000 active; also: potency is read from the fitted curve at half-maximal effect; nearly all actives have a fitted effect of over 55% in size
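Chicken DT40 Tdp1-/- cells stably complemented with human TDP1 were seeded at 400 cells/well in medium containing 20 nM camptothecin, exposed to pin-transferred compounds, and grown at 37 °C for at least 48 hr. Viability was read as ATP luminescence.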
DT40 TDP1 no CPT: qHTS for Inhibitors of human tyrosyl-DNA phosphodiesterase 1 (TDP1): qHTS in cells in absence of CPT; DT40 Tdp1-/- hTDP1 cells, no CPT, ATP luminescence, 48 h; Potency, µM (doses to about 46.2 µM), inactives show at the top dose activity change, negative = growth inhibition, actives largely listed as inhibitors; 15% of 420,000 active; AID 686978, 2013; also: potency is read from the fitted curve at half-maximal effect; nearly all actives have a fitted effect of over 55% in size
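Stably hTDP1-transfected Tdp1-null chicken DT40 cells were treated with library compounds minus camptothecin and grown for at least 48 hr at 37 °C, after which cellular ATP was quantified by luminescence.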
An asterisk follows results filed as active; ? = inconclusive; . = no result given; ! = not active in a repeat; [ ] = dose if it differs, or a comment. An excerpt weighted towards active compounds, which were near 19% of everything screened. Unless noted, calls follow the shape of the dose curve; as a rule, active = well fitted curve in the direction sought with a large enough effect; inconclusive = small, poorly fitted or top-dose-only effect, or another doubt; inactive = no such curve, though single readings can be large; an effect the other way counts as inactive or inconclusive. Unless noted, % is scaled to controls: 0 for no effect and ±100 for the full control effect.

SMILES	HT1080 IDH1KD tx	IL-1B inflam inh	HT1080-NT tox	DT40 TDP1 CPT	DT40 TDP1 no CPT
O=C(CNC(=O)C12CC3CC(CC(C3)C1)C2)N1CCCC(C(F)(F)F)C1 (stereo unspecified)	-1%	19	2%	-22%	?
C=CCN(CC=C)C(=S)NC(=O)c1ccc(OC)cc1	6%	-8	-2%	15µM*	5.2µM*
Cc1nc(C)c(-c2ccc(SCC(=O)Nc3ccc(F)c(F)c3)nn2)s1	.	.	.	13µM*	9.2µM*
COCCNc1nc(Oc2ccc(C(N)=O)cc2)c2sccc2n1	-4%	-20	-25%	?	?
CCn1c(=O)cc(SCC(=O)NCc2ccc(OC)cc2OC)c2ccccc21	.	.	.	-27%	-29%
CC(C)n1c(CN2CCN(C(=O)c3ccco3)CC2)nc2c1c(=O)n(C)c(=O)n2C	0%	19	5%	?	?
N#CCc1nnc2n1-c1ccccc1CCC2	-4%	-8	11%	-2%	-7%
OC(c1ccccc1)(c1nc(-c2cccc(C(F)(F)F)c2)cs1)C(F)(F)F (stereo unspecified)	16µM*	-30	23µM*	?	?
COc1cc2c(cc1OC)C(c1cc(Br)ccc1F)N(C(=O)CCl)CC2 (stereo unspecified)	21µM*	-71*	21µM*	1.5µM*	1.6µM*
CC(=O)N1CCc2cc(CNS(=O)(=O)c3cccs3)ccc21	.	.	.	0%	-1%
O=C(C1CC1)N1CCc2cc(Br)cc(S(=O)(=O)NCCCN3CCCC3)c21	-3%	11	0%	18%	-6%
CC(C)(C)OC(=O)N[C@@H](Cc1ccccc1)C(=O)N[C@@H](CO)[C@H](O)[C@@H]1C[C@@H]1C(=O)NC1CCCCC1	12%	-4	9%	-18%	-18%
Cc1ccc(-c2nn3c(-c4ccccc4C)nnc3c3ccccc23)cc1	.	.	.	?	18µM*
CCc1ccc(NC(=O)C2CCCN2S(=O)(=O)c2ccc3c(c2)CCCC(=O)N3)cc1 (stereo unspecified)	.	.	.	16µM*	18µM*
CCOc1ccccc1CNCC1CCCO1 (stereo unspecified)	-10%	6	7%	3%	5%
COC(=O)c1ccc(C2Nc3cccc4cccc(c34)N2)cc1	-25%	6	-5%	8.2µM*	9.2µM*
Nc1c(N(Cc2ccco2)C(=O)c2ccccc2F)c(=O)[nH]c(=O)n1Cc1ccccc1	2%	6	2%	10%	-6%
NS(=O)(=O)c1ccc(CNc2ncnc3sccc23)cc1	-13%	11	-15%	?	?
Cc1cccc(OCC(=O)N/N=C/c2cc([N+](=O)[O-])ccc2N2CCOCC2)c1	-18%	10	-11%	21µM*	18µM*
CCCCn1c(SCC(=O)NCc2ccco2)nc2c(sc3ccccc32)c1=O	7%	10	?	?	-12%
COc1ccc(S(=O)(=O)c2cn(CC(=O)Nc3ccccc3)c3ccc(Cl)cc3c2=O)cc1	.	.	.	-19%	-24%
c1coc(CNc2nc(NCc3ccco3)c3ccccc3n2)c1	.	.	.	11µM*	13µM*
CCN1C(=O)/C(=C2\SC(N3CCOCC3)=NC2=O)c2ccccc21	11%	6	14%	-14%	-1%
O=C(Nc1ccc([N+](=O)[O-])cc1)c1cc(-c2ccccn2)nc2c(Cl)cccc12	0%	2	?	?	?
Cc1ccc(C)c(Nc2nc3ccccc3[nH]2)c1	-9%	-94*	-8%	-2%	-28%
SMILES	HT1080 IDH1KD tx	IL-1B inflam inh	HT1080-NT tox	DT40 TDP1 CPT	DT40 TDP1 no CPT
O=C(NCc1ccccc1)C(c1ccc(F)cc1)N(C(=O)c1csnn1)c1ccccc1 (stereo unspecified)	-2%	-11	-1%	-28%	?
O=C(/C=C\c1ccco1)Nc1nc(-c2ccccc2)cs1	12%	0	10%	18%	-17%
Cc1nn(-c2ccccc2)c(Cl)c1/C=C1\C(=O)N(C)C(=S)N1C	10%	-23	-1%	?	15µM*
CCCNC(=O)c1ccc(N2CCC3(CC2)CC(c2ccccc2)=NO3)c([N+](=O)[O-])c1	6%	?	-21%	21µM*	?
O=C(CN1CCOCC1)N/N=C/C(Br)=C\c1ccccc1	-1%	?	-18%	12µM*	10µM*
COc1ccc(-c2cc(OC(=O)c3ccc(F)cc3)c3c(C)oc(C)c3c(=O)c2)cc1OC	.	.	.	18µM*	?
CC1Cc2ccccc2N1CC(=O)NC(=O)NC(C)(C)C (stereo unspecified)	-11%	65	-19%	5%	7%
COc1ccccc1C1(CC(=O)N2CCCCC2)CCOC(C(C)C)C1 (stereo unspecified)	-2%	3	-3%	23µM*	23µM*
O=C(NCc1ccco1)/C(=C/c1cccnc1)NC(=O)c1ccco1	12%	6	4%	-3%	2%
CN(C(=O)CSc1nc(-c2ccccc2)cn1N)C(c1ccccc1)c1ccccc1	?	?	?	21µM*	26µM*
Cc1ccccc1-c1nnc(SCC(=O)N2CCCCC2)o1	.	.	.	-29%	?
COc1ccc(NS(=O)(=O)c2ccc(-n3cnnn3)cc2)cc1OC	-16%	17	?	16µM*	9.2µM*
CC(c1nccs1)N(C)c1nc2nonc2nc1N(C)C (stereo unspecified)	3%	5	0%	17%	-2%
CCOC(=O)C(=NCC1CCCO1)NNc1cc(Cl)ccc1Cl (stereo unspecified)	-4%	17	-12%	-7%	0%
CCCn1nc(NS(=O)(=O)c2cccc3nonc23)c2cc3ccccc3nc21	-15%	-29	-10%	-19%	11%
COc1cccc(C(=O)NCCS(=O)(=O)NC(C)CCc2ccccc2)c1 (stereo unspecified)	3%	-4	3%	?	6.5µM*
CCCSc1nc(N)c2c3c(sc2n1)CN(C)CC3	1%	-17	-5%	-26%	23µM*
Clc1ccccc1C1CC(c2ccccc2)Nc2ncnn21 (stereo unspecified)	-11%	-3	1%	15µM*	?
CCOc1ccc(-c2nc(C#N)c(NCc3ccc4c(c3)OCO4)o2)cc1	-11%	-21	0%	?	15µM*
CCCS(=O)(=O)Nc1cccc(-c2ccc3nnc(C)n3n2)c1	-1%	20	-16%	?	?
